Paper PMC5540273 (PLoS ONE, 2017)

Assays:
Details in all cases: concentration: 1 μM, replicates: in singlicate; n = 1
MAP4K4 = tested on: MAP4K4
MAP4K5 = tested on: MAP4K5
MAPKAPK2 = tested on: MAPKAPK2
MAPKAPK5 = tested on: MAPKAPK5
MARK1 = tested on: MARK1
MARK2 = tested on: MARK2
MARK3 = tested on: MARK3
MARK4 = tested on: MARK4
MAST1 = tested on: MAST1
MEK1 = tested on: T1, MEK1
T1 construct: gene MAP2K1

MEK2 = tested on: T2, MEK2
T2 construct: gene MAP2K2

MEK3 = tested on: T3, MEK3
T3 construct: gene MAP2K3

MEK4 = tested on: T4, MEK4
T4 construct: gene MAP2K4

MEK5 = tested on: T5, MEK5
T5 construct: gene MAP2K5

MEK6 = tested on: T6, MEK6
T6 construct: gene MAP2K6

MELK = tested on: MELK
MERTK = tested on: MERTK
MET = tested on: MET
MINK = tested on: T7, MINK
T7 construct: gene MINK1

MKK7 = tested on: MKK7
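Also: KINOMEscan kinase panel screen.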

Row | Structure (SMILES) | %Inh (MAP4K4) | %Inh (MAP4K5) | %Inh (MAPKAPK2) | %Inh (MAPKAPK5) | %Inh (MARK1) | %Inh (MARK2) | %Inh (MARK3) | %Inh (MARK4) | %Inh (MAST1) | %Inh (MEK1) | %Inh (MEK2) | %Inh (MEK3) | %Inh (MEK4) | %Inh (MEK5) | %Inh (MEK6) | %Inh (MELK) | %Inh (MERTK) | %Inh (MET) | %Inh (MINK) | %Inh (MKK7)
1 | Cc1ccc(NC(=O)Nc2cccc(Cl)c2)cc1-c1ccc(C(=O)Nc2ccncc2)cc1 [GSK1398468] | 0% | 0% | 0% | 0% | 26% | 0% | 0% | 12% | 0% | 100% | 0% | 0% | 38% | 11% | 0% | 0% | 0% | 0% | 14% | 30%
2 | CS(=O)(=O)c1ccc(-c2nc3n(c2-c2ccncc2)CCC3)cc1 [SKF-105942] | 0% | 0% | 36% | 0% | 0% | 0% | 0% | 0% | 0% | 0% | 0% | 0% | 8% | 15% | 0% | 0% | 24% | 0% | 1% | 0%
3 | Cc1ccc(NC(=O)Nc2cc(C(C)(C)C)nn2-c2ccccc2)cc1 [GSK1014915] | 19% | 11% | 25% | 0% | 0% | 0% | 17% | 10% | 0% | 0% | 0% | 0% | 12% | 2% | 0% | 26% | 15% | 0% | 0% | 0%
4 | NC(=O)c1nnc2ccccc2c1N | 12% | 11% | 0% | 0% | 12% | 0% | 0% | 19% | 1% | 40% | 47% | 46% | 17% | 34% | 0% | 9% | 0% | 16% | 38% | 0%
5 | CCCc1ccc(S(=O)(=O)NC2CCN(c3ccnc(Nc4ccc(F)cc4)n3)C2)cc1 (centres unmarked) [GSK1379715] | 0% | 0% | 15% | 0% | 0% | 0% | 0% | 0% | 48% | 0% | 0% | 0% | 28% | 0% | 100% | 0% | 0% | 0% | 0% | 0%
6 | Cc1ccc(-c2cc(-c3c[nH]nc3-c3ccccn3)ccn2)cc1 [GW684088] | 58% | 0% | 0% | 0% | 0% | 14% | 0% | 4% | 64% | 9% | 0% | 0% | 9% | 17% | 19% | 25% | 13% | 0% | 87% | 14%
7 | Nc1ncnc2[nH]c(-c3ccccc3)nc12 [AH5015] | 4% | 0% | 12% | 0% | 0% | 0% | 0% | 0% | 0% | 0% | 0% | 1% | 13% | 50% | 0% | 0% | 0% | 0% | 4% | 0%
8 | CN(C)CCN(C)C(=O)c1cc(-c2ccncc2)c(-c2ccc(Cl)c(O)c2)o1.Cl.Cl [SB-710397] | 18% | 0% | 2% | 0% | 0% | 0% | 0% | 0% | 10% | 0% | 0% | 0% | 0% | 48% | 0% | 9% | 24% | 0% | 46% | 14%
9 | COc1cccc(-c2cc(-c3c[nH]nc3-c3ccccn3)ccn2)c1 [GW680338] | 40% | 1% | 0% | 1% | 0% | 12% | 0% | 0% | 0% | 16% | 0% | 67% | 8% | 13% | 0% | 19% | 14% | 10% | 65% | 10%
10 | COc1ccc(Nc2nccc(NCCNC(=O)Nc3ccccc3F)n2)cc1 [GSK1379901] | 0% | 0% | 25% | 0% | 0% | 0% | 0% | 11% | 0% | 0% | 8% | 0% | 11% | 56% | 0% | 0% | 24% | 0% | 11% | 55%
